# Bioassay records from PubChem.
# A selection: hits, their analogues and other compounds. The true share with any hit is near 4.5%.
# aSyn 5UTR inh: MLPCN primary screen, SNCA 5' untranslated region | alpha-synuclein 5'UTR reporter, inhibitor activity | inhibition, % (tested at 7.5 µM) | actives 0.82% (n = 300,000) | AID 1813, 2009; in the data active = inhibition above about 60%;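 note: H4 neuroglioblastoma cells stably carrying SNCA 5'UTR luciferase fusion; 0% = DMSO wells and 100% = positive control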
# CSC inhib: cancer stem cell viability inhibitors, primary screen, luminescence; cancer stem cell-like cells viability; inhibition, % at 7.5 µM; actives 1.1% (n = 300,000); AID 2717, 2010; in the data active = inhibition above about 75%; tested in HMLE shEcad cells
# Jurkat NFkB inh: inhibitors of induced NF-kB luciferase reporter, primary screen, TCR NF-kB activation inhibitor project, cell-based, luminescence, uHTS | Jurkat, PMA/ionomycin-induced NF-kB luciferase reporter | inhibition, % at 4 µM | actives 0.53% (n = 330,000) | AID 435003, 2010; in the data active = inhibition above about 50%
# 697 NFkB inh: inhibitors of PMA/ionomycin-induced NF-kB reporter, 697 cells, primary screen, B-cell NF-kB inhibitor project, cell-based, luminescence, uHTS. actives 0.33% (n = 330,000). 697 B-cell NF-kB luciferase reporter, 16 h. AID 435022, 2010. inhibition, % at 4 µM; in the data active = inhibition above about 35%
# Gli-Sufu antag: Gli-Sufu pathway antagonists, primary screen, luciferase luminescence, Sufu-KO-LIGHT cells, uHTS; inhibition, % at 5 µM; actives 0.74% (n = 340,000); Sufu-KO-LIGHT fibroblasts, Gli luciferase reporter luminescence;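 active = inhibition above about 55%, limit read from the data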;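 note: 0% = DMSO-treated cells and 100% = wells with medium but no cells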
# Mdm2-MdmX inh: inhibitors of human Mdm2-MdmX association, primary screen, cell-based, luminescence, split luciferase, SaOS-2, uHTS | Protein Mdm4 (Homo sapiens) + E3 ubiquitin-protein ligase Mdm2 (Homo sapiens), … | SaOS-2 split-luciferase Mdm2/MdmX complementation | inhibition, % at 8 µM | actives 3% (n = 330,000) | AID 485346, 2010;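 active = inhibition of at least 50% at 8 µM in the primary screen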
# Target sequence (O15151 whole entry, looked up): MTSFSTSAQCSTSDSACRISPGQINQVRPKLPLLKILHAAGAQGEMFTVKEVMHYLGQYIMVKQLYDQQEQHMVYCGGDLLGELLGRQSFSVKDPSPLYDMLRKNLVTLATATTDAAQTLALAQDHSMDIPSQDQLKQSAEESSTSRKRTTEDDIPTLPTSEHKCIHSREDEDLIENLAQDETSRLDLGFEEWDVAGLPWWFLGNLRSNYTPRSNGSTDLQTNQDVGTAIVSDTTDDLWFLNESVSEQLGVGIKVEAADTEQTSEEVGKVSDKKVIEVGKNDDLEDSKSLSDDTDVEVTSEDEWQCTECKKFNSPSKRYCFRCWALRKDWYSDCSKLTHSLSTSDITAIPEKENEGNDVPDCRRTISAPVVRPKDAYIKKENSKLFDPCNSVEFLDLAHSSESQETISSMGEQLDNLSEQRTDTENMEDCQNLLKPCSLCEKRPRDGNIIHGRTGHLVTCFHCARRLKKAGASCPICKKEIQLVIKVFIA
# Target sequence (Q00987 whole entry, looked up): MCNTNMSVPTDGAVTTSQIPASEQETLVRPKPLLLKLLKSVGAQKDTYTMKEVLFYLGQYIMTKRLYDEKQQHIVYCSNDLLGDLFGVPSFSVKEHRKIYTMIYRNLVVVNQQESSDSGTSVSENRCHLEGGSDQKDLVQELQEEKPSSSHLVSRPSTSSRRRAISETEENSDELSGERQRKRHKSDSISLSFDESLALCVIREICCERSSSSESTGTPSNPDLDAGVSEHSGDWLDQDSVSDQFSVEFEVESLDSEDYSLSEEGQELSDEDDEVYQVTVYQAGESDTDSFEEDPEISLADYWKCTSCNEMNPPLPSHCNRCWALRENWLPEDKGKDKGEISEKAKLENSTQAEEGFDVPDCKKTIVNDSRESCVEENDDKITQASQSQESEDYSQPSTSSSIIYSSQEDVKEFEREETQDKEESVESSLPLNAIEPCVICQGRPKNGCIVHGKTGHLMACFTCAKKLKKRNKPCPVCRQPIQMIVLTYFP
# Jurkat NFkB conf: PMA/ionomycin-induced NF-kB reporter inhibitors, Jurkat retest, confirmation, T-cell NF-kB inhibitor project, cell-based, luminescence, single concentration. actives 27% (n = 2,700). inhibition, % at 4 µM. shares compounds with Jurkat NFkB inh. Jurkat NF-kB luciferase, 16 h;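 active = inhibition reaching about 45% at 4 µM in either replicate, limit read from the data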;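 note: plate controls were PMA/ionomycin stimulated DMSO wells for no effect and unstimulated DMSO wells for full effect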
# 697 NFkB conf: PMA/ionomycin-induced NF-kB reporter inhibitors, 697 retest, confirmation, B-cell NF-kB inhibitor project, cell-based, luminescence, single concentration | inhibition, % at 4 µM | actives 35% (n = 2,000) | shares compounds with 697 NFkB inh | 697 B-cell NF-kB luciferase, 16 h; in the data active = inhibition mostly above about 28%, no sharp cut-off; inactive = mostly below about 22%
# Mdm2-MdmX conf: Mdm2-MdmX complex disruptors, retested hits, confirmation, luminescence, single concentration; inhibition, % at 8 µM; AID 489028, 2010; actives 55% (n = 10,000); shares compounds with Mdm2-MdmX inh; Mdm2-MdmX binding, luminescent assay; in the data active = inhibition above about 40%
# Full FLuc ctr: full-length luciferase signal inhibition, confirmation, counter-screen for Mdm2/MdmX interaction inhibitor project, cell-based, single concentration, SaOS-2. inhibition, % at 8 µM. SaOS-2 full-length luciferase counterscreen, luminescence. shares compounds with Mdm2-MdmX inh. actives 77% (n = 6,200). AID 504607, 2011;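 active = mean inhibition at 8 µM reaching about 37%, which flags the compound as non-specific, limit read from the data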;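 note: p53-null SaOS-2 cells with luciferase driven by a doxycycline-inducible promoter; compound on cells about two nights before reading with doxycycline added after day one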
# An asterisk follows results filed as active; . = not tested or not shown.
SMILES,aSyn 5UTR inh,CSC inhib,Jurkat NFkB inh,697 NFkB inh,Gli-Sufu antag,Mdm2-MdmX inh,Jurkat NFkB conf,Mdm2-MdmX conf,Full FLuc ctr,others
CCCC1(CC)C(=O)NC(=O)N=C1N (stereo not drawn),.,.,.,.,-2,.,.,.,.,
COc1cc(OC)cc(C(=O)N2CCN(C(=O)c3ccc(OC)c(OC)c3)CC2)c1,39,1,-8,-21,-5,1,.,.,.,
Cn1cccc1C(=O)C(=O)Nc1cccc(Cl)c1Cl,-148,10,-151,-185,-64,-138,-64,.,.,
COc1cc(/C=N/O)ccc1OCc1ccc(C(=O)O)cc1,116*,-10,85*,85*,-117,83*,67*,78*,21,697 NFkB conf=48*
CSc1ccc(S(=O)(=O)N2CCC(C(=O)N3CCc4ccccc4C3)CC2)cc1,9,6,18,15,9,22,.,.,.,
Cc1cc(C)n2nc(SCC(=O)NC3CCCCC3C)nc2n1 (stereo not drawn),-4,-4,.,.,-14,.,.,.,.,
COc1ccc(/C=N/NC(=O)c2cccnc2)cc1COc1ccc([N+](=O)[O-])c(C)c1,98*,48,57*,-23,-19,52*,21,55*,48*,
COc1ccc(C(=O)N(Cc2ccccc2)Cc2cc3cc4c(cc3[nH]c2=O)OCCO4)cc1,6,6,55*,-32,-4,51*,12,65*,51*,
Cc1ccc(S(=O)(=O)Nc2cccc3cccnc23)cc1,63*,78*,92*,-14,63*,99*,20,99*,52*,
Cc1cc(C)c2c(n1)SCC(=O)N2CC(=O)Nc1ccccc1Cl,4,.,25,19,8,2,.,.,.,
COc1cccc2c1C(CO)N1C(C#N)C3CC(C(=O)O)C(C1C2)N3C (stereo not drawn),.,21,97*,104*,-20,100*,96*,100*,52*,697 NFkB conf=102*
O=C(NCc1cccc(C(F)(F)F)c1)c1ccc2c(c1)OCO2,-5,.,-1,-46,2,3,.,.,.,
CCCCCCCCCn1ccc(=N)cc1,82*,7,92*,45*,89*,91*,77*,81*,24,697 NFkB conf=58*
Cc1ccc(NC(=O)Cn2nnc(C(=O)NCc3cccs3)c2N)cc1,1,3,11,-1,11,21,.,.,.,
CCOC(=O)c1c(C)[nH]c(C(=O)Nc2ccc(C)c(Cl)c2)c1C,-108,2,-165,-166,.,-142,-82,.,.,
CS(=O)(=O)c1nc2ccccc2n1Cc1ccccc1,-14,7,-32,-6,2,35,.,.,.,
CC(C)(C)c1ccc(C(=O)O/N=C(\N)c2ccccc2)cc1,53,0,71*,0,89*,97*,85*,88*,23,
CC1CCN(c2c(NCC3CCC(C(=O)NCc4ccc(F)cc4)CC3)c(=O)c2=O)CC1 (stereo not drawn),26,5,1,19,2,14,.,.,.,
Cc1nc2ncccn2c1-c1csc(NCc2ccco2)n1,2,-3,-10,-17,28,39,.,.,.,
CCOC(=O)/C=C/c1ccc2oc3ccccc3c(=O)c2c1,-191,8,-165,-228,-108,-206,-92,.,.,
O=C(COc1ccc2c(-c3ccccc3)cc(=O)oc2c1)Nc1cccnc1,6,-6,50*,-48,-6,68*,48*,42*,82*,
CCCCn1c(N)c(N(CCOC)C(=O)c2nn(CC)c(=O)c3ccccc23)c(=O)[nH]c1=O,6,3,-2,3,-14,0,.,.,.,
O=C(Nc1ccccn1)c1sc2cccc(F)c2c1Cl,.,-4,-170,-242,-61,-63,-103,.,.,
Cc1cccc(N2CCN(C(=O)c3ccc(S(=O)(=O)N(C)c4ccccc4)cc3)CC2)c1C,.,57,58*,-39,-3,67*,40,59*,61*,
CCN(CC)c1ccc(/C=N/NC(=O)c2ccc3nc[nH]c3c2)c(O)c1,93*,106*,55*,-18,6,73*,6,83*,53*,
SMILES,aSyn 5UTR inh,CSC inhib,Jurkat NFkB inh,697 NFkB inh,Gli-Sufu antag,Mdm2-MdmX inh,Jurkat NFkB conf,Mdm2-MdmX conf,Full FLuc ctr,others
CCCCNc1cc(C)nc(NCc2ccccc2)n1,-17,38,70*,-37,-32,67*,21,60*,39*,
CCOC(=O)C1(Cc2cccc(OC)c2)CCN(Cc2ccc(C)s2)CC1,10,9,5,-20,30,27,.,.,.,
Nc1nc(Cl)nc2c1ncn2C1CC(O)C(CO)O1 (stereo not drawn),87*,74,51*,65*,.,81*,50*,77*,26,697 NFkB conf=68*
COc1cc(Cn2c(-c3nonc3N)nc3ccccc32)ccc1C,96*,59,62*,6,4,55*,46,62*,46*,
CCOc1ccc(/C=C2\C(=O)c3ccccc3OC2c2ccccc2)cc1 (stereo not drawn),-26,72,-6,-21,15,34,.,.,.,
CCSc1nc2sc3c(c2c(=O)n1-c1ccccc1C)CCN(C)C3,-18,-5,10,4,-11,19,.,.,.,
COc1ccc2[nH]c3c(c2c1)CCNC3C1CC=C(C)CC1 (stereo not drawn),29,-4,58*,16,17,67*,-17,61*,57*,
COc1ccc([C@H]2CC(=O)C=C(c3ccc(OC)cc3OC)C2)cc1,.,71,58*,-49,7,51*,48*,34,98*,
